Among the data in the supplement of paper PMC9262897, “Low-cost anti-mycobacterial drug discovery using engineered E. coli” (Nature Communications, 2022) are growth values, retold here.

Where a name gives a salt, the structure may show the parent alone. ± gives the standard deviation of the averaged measurements.

What all share (assay): growth (OD600 after 10 h); higher = more growth (less inhibition)
The subject of assay [1] is E. coli TESEC Alr+ wild-type control. The conditions noted are these: compound 0.1 mM; raw OD600 reference: median of DMSO wells 0.241, cell-free background 0.041. As to the method:
(§1)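 TESEC Mtb Alr E. coli, or the Alr+ wild-type control, in 384-well plates with Prestwick library compounds at 0.1 mM and 1% DMSO, across arabinose induction levels of 1E3 to 1E7 nM. Growth is read as OD600 after 10 h at 37 °C in triplicate biological replicates.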

The subject of assay [2] is E. coli TESEC Mtb Alr. The conditions noted are these: compound 0.1 mM. As to the method: as §1
In the next assay the test system is E. coli TESEC Mtb Asd. The conditions noted are these: compound 0.1 mM. As to the method: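 TESEC E. coli strains in which the native enzyme is deleted and replaced by arabinose-inducible Mtb Asd, DapB, CysH or TrpD, each grown in its selective medium. Strains were screened against the Prestwick library at 0.1 mM and 1% DMSO in 384-well format at low and high arabinose induction. Growth is read as OD600 after 10 h in triplicate.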

In assay [3] the test system is E. coli TESEC Alr+ wild-type control. The conditions noted are these: compound 0.1 mM; raw OD600 reference: median of DMSO wells 0.49, cell-free background 0.052. The protocol: (§2)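 TESEC Mtb Alr E. coli (ΔaraC ΔtolC ΔentC Δalr ΔdadX, arabinose-inducible Mtb Alr) or the Alr+ wild-type control strain, grown in defined M9-fructose medium without D-alanine in 96-well plates with Prestwick library compounds at 0.1 mM and 1% DMSO. Low Alr induction is 0.1 µM arabinose and high induction is 10 mM arabinose.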

Assay [4] relates to E. coli TESEC Mtb Alr. To be noted: compound 0.1 mM. As to the method: as §2
This is another data set of the same source.

The mark [5] stands for this setting: arabinose 1000 nM, raw OD600 reference: median of DMSO wells 0.294, cell-free background 0.041.
[6] abbreviates: arabinose 10000 nM, raw OD600 reference: median of DMSO wells 0.264, cell-free background 0.041.
The mark [7] stands for this setting: arabinose 100000 nM, raw OD600 reference: median of DMSO wells 0.201, cell-free background 0.041.
Setting [8] is: arabinose 1000000 nM, raw OD600 reference: median of DMSO wells 0.193, cell-free background 0.041.
Where [9] appears, read: arabinose 10000000 nM, raw OD600 reference: median of DMSO wells 0.146, cell-free background 0.041.
The mark [10] stands for this setting: arabinose induction (level): High, raw OD600 reference: median of DMSO wells 0.331, cell-free background 0.041.
The mark [11] stands for this setting: arabinose induction (level): Low, raw OD600 reference: median of DMSO wells 0.417, cell-free background 0.041.
The mark [12] stands for this setting: arabinose 100 nM, raw OD600 reference: median of DMSO wells 0.413, cell-free background 0.052.
Where [13] appears, read: arabinose 10000000 nM, raw OD600 reference: median of DMSO wells […], cell-free background 0.052.

For the compound `CC(=O)/N=c1/sc(S(N)(=O)=O)nn1C` [Methazolamide], the growth in assay [1] stood at 0.247 ± 0.0057; in the assay with E. coli TESEC Mtb Alr [2] (setting [5]), 0.301 ± 0.019; in the assay on E. coli TESEC Mtb Alr [2] (setting [6]) it was 0.266 ± 0.0036; in the assay with E. coli TESEC Mtb Alr [2] (setting [7]) it was 0.198 ± 0.019; in the assay on E. coli TESEC Mtb Alr [2] (setting [8]), 0.193 ± 0.0042; with E. coli TESEC Mtb Alr [2] (setting [9]) it was 0.138 ± 0.01. Further, the growth in the assay on E. coli TESEC Mtb Asd (setting [10]) turned out to be 0.342 ± 0.034; with E. coli TESEC Mtb Asd (setting [11]) it was 0.447 ± 0.02; in assay [3], 0.438 ± 0.049; in the assay on E. coli TESEC Mtb Alr [4] (setting [12]), 0.397 ± 0.012; with E. coli TESEC Mtb Alr [4] (setting [13]), 0.348 ± 0.027.

As to `C#CCN(C)Cc1ccccc1` [Pargyline hydrochloride], the growth in assay [1] turned out to be 0.25 ± 0.0048; with E. coli TESEC Mtb Alr [2] (setting [5]), 0.291 ± 0.0091; with E. coli TESEC Mtb Alr [2] (setting [6]), 0.278 ± 0.0057; in the assay with E. coli TESEC Mtb Alr [2] (setting [7]), 0.206 ± 0.02; in the assay with E. coli TESEC Mtb Alr [2] (setting [8]), 0.19 ± 0.0033; in the assay with E. coli TESEC Mtb Alr [2] (setting [9]), 0.142 ± 0.0058. Moreover, the growth with E. coli TESEC Mtb Asd (setting [10]) was found to be 0.34 ± 0.035; in the assay with E. coli TESEC Mtb Asd (setting [11]) it was 0.429 ± 0.047; in assay [3], 0.516 ± 0.11; in the assay on E. coli TESEC Mtb Alr [4] (setting [12]) it was 0.412 ± 0.0092; in the assay with E. coli TESEC Mtb Alr [4] (setting [13]), 0.357 ± 0.007.

In the case of `NCC[C@H](O)C(=O)N[C@@H]1C[C@H](N)[C@@H](O[C@H]2O[C@H](CN)[C@@H](O)[C@H](O)[C@H]2O)[C@H](O)[C@H]1O[C@H]1O[C@H](CO)[C@@H](O)[C@H](N)[C@H]1O` [Amikacin hydrate], the growth in assay [1] is 0.04273 ± 0.00012; with E. coli TESEC Mtb Alr [2] (setting [5]), 0.0418 ± 0.00079; with E. coli TESEC Mtb Alr [2] (setting [6]), 0.039 ± 0.0001; with E. coli TESEC Mtb Alr [2] (setting [7]), 0.0425 ± 0.0009; in the assay on E. coli TESEC Mtb Alr [2] (setting [8]) it was 0.03943 ± 0.00021; in the assay with E. coli TESEC Mtb Alr [2] (setting [9]), 0.0506 ± 0.00051. For the same compound, the growth worked out at 0.0495 ± 0.0018 in the assay on E. coli TESEC Mtb Asd (setting [10]); 0.0485 ± 0.0012 in the assay with E. coli TESEC Mtb Asd (setting [11]); 0.0539 ± 0.00071 in assay [3]; 0.0563 ± 0.0034 in the assay with E. coli TESEC Mtb Alr [4] (setting [12]); 0.0532 ± 0.0009 with E. coli TESEC Mtb Alr [4] (setting [13]).

With `CC1=C(C(=O)O)N2C(=O)[C@@H](NC(=O)[C@H](N)c3ccc(O)cc3)[C@H]2SC1` [Cefadroxil], the growth in assay [1] is 0.255 ± 0.012; with E. coli TESEC Mtb Alr [2] (setting [5]) it was 0.2848 ± 0.0015; with E. coli TESEC Mtb Alr [2] (setting [6]) it was 0.274 ± 0.011; with E. coli TESEC Mtb Alr [2] (setting [7]) it was 0.217 ± 0.011; in the assay on E. coli TESEC Mtb Alr [2] (setting [8]), 0.199 ± 0.002; in the assay with E. coli TESEC Mtb Alr [2] (setting [9]) it was 0.137 ± 0.0042. Besides, the growth with E. coli TESEC Mtb Asd (setting [10]) amounted to 0.294 ± 0.035; in the assay on E. coli TESEC Mtb Asd (setting [11]), 0.444 ± 0.13; in assay [3], 0.606 ± 0.045; in the assay with E. coli TESEC Mtb Alr [4] (setting [12]) it was 0.427 ± 0.012; with E. coli TESEC Mtb Alr [4] (setting [13]) it was 0.326 ± 0.011.

As to `OC(Cn1cncn1)(Cn1cncn1)c1ccc(F)cc1F` [Fluconazole], the growth in assay [1] stood at 0.2384 ± 0.0019; in the assay on E. coli TESEC Mtb Alr [2] (setting [5]), 0.29 ± 0.005; in the assay with E. coli TESEC Mtb Alr [2] (setting [6]), 0.276 ± 0.0067; with E. coli TESEC Mtb Alr [2] (setting [7]) it was 0.187 ± 0.029; in the assay with E. coli TESEC Mtb Alr [2] (setting [8]) it was 0.211 ± 0.0083; in the assay on E. coli TESEC Mtb Alr [2] (setting [9]), 0.14 ± 0.0056. In addition, the growth in the assay on E. coli TESEC Mtb Asd (setting [10]) was found to be 0.267 ± 0.015; in the assay with E. coli TESEC Mtb Asd (setting [11]) it was 0.283 ± 0.037; in assay [3] it was 0.505 ± 0.049; in the assay with E. coli TESEC Mtb Alr [4] (setting [12]), 0.411 ± 0.012; with E. coli TESEC Mtb Alr [4] (setting [13]), 0.357 ± 0.017.

In the case of `CCOc1ccc2ccccc2c1C(=O)N[C@@H]1C(=O)N2[C@@H]1SC(C)(C)[C@@H]2C(=O)O` [Nafcillin sodium salt monohydrate], the growth in assay [1] worked out at 0.236 ± 0.0097; with E. coli TESEC Mtb Alr [2] (setting [5]) it was 0.303 ± 0.011; in the assay on E. coli TESEC Mtb Alr [2] (setting [6]), 0.257 ± 0.014; in the assay with E. coli TESEC Mtb Alr [2] (setting [7]), 0.203 ± 0.0041; in the assay on E. coli TESEC Mtb Alr [2] (setting [8]) it was 0.188 ± 0.01; with E. coli TESEC Mtb Alr [2] (setting [9]), 0.138 ± 0.0027. In addition, the growth with E. coli TESEC Mtb Asd (setting [10]) worked out at 0.43 ± 0.048; in the assay with E. coli TESEC Mtb Asd (setting [11]), 0.439 ± 0.043; in assay [3], 0.6426 ± 0.0049; in the assay on E. coli TESEC Mtb Alr [4] (setting [12]), 0.403 ± 0.013; in the assay on E. coli TESEC Mtb Alr [4] (setting [13]), 0.343 ± 0.016.

Regarding `Nc1ccc(S(=O)(=O)Nc2nccs2)cc1` [Sulfathiazole], the growth in assay [1] amounted to 0.244 ± 0.013; with E. coli TESEC Mtb Alr [2] (setting [5]) it was 0.275 ± 0.013; in the assay on E. coli TESEC Mtb Alr [2] (setting [6]) it was 0.203 ± 0.0029; in the assay on E. coli TESEC Mtb Alr [2] (setting [7]) it was 0.202 ± 0.029; in the assay on E. coli TESEC Mtb Alr [2] (setting [8]), 0.125 ± 0.0031; in the assay with E. coli TESEC Mtb Alr [2] (setting [9]) it was 0.142 ± 0.006. Moreover, the growth with E. coli TESEC Mtb Asd (setting [10]) stood at 0.377 ± 0.045; with E. coli TESEC Mtb Asd (setting [11]), 0.384 ± 0.032; in assay [3], 0.5194 ± 0.0026; in the assay with E. coli TESEC Mtb Alr [4] (setting [12]), 0.422 ± 0.013; with E. coli TESEC Mtb Alr [4] (setting [13]), 0.343 ± 0.02.
